Calls of active or inactive are those of the source. Unless noted, the rule behind the calls is not given here.
Legend:
[1] = HepG2 liver cancer cell viability effects, profiling panel, resazurin fluorescence, 24 h, PK04 Diversity Set (AID 1172); conditions: higher = more signal
[2] = basal S. cerevisiae growth modulation, no modifier, primary screen, OD600, strain BY4716, 24 h, basal condition (AID 1173); conditions: OD600, 24 h, higher = more signal, called active from +8 up or from −8 down
[3] = MM1S myeloma cell viability, profiling panel, resazurin fluorescence, basal, 24 h, PK04 Diversity Set (AID 1174); conditions: higher = more signal, called active from +8 up or from −8 down;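 note: MM1S multiple myeloma cell line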
[4] = biological target: Dihydroorotate dehydrogenase (quinone), mitochondrial (Plasmodium falciparum (isolate 3D7)) (UniProt Q08210); test: PfDHODH enzyme inhibitors, primary screen, biochemical, C-terminal His tag, absorbance 600 nm (AID 1175); conditions: DCIP absorbance 600 nm, higher = more signal, called active from +8 up or from −8 down;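 note: recombinant parasite enzyme with a five histidine tag at its C terminus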
[5] = P. aeruginosa biofilm formation inhibitors, primary screen, strain PAO1, LB-PBS medium, absorbance 600 nm (AID 1176); conditions: P. aeruginosa PAO1 growth/biofilm, A600, 12 h; higher = more signal
[6] = S. cerevisiae RM11-1a growth modifiers, primary screen, strain RM11-1a, OD600, basal, 24 h (AID 1177); conditions: OD600, 24 h, higher = more signal, called active from +8 up or from −8 down;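 note: cultures grown under basal conditions with no added stressor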
[7] = E. coli acrAB mutant growth effects, primary screen, E. coli filamentation inducers, strain DRC39, OD650, 24 h (AID 1178); conditions: higher = more signal, called active from +8 up or from −8 down;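 note: growth measured as culture turbidity by optical density at 650 nm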
[8] = E. coli acrAB mutant growth effects, primary screen, E. coli filamentation inducers, strain DRC39, OD650, 48 h (AID 1179);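 note: screen aims at cell division blockers that make cells filament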; conditions: E. coli DRC39 delta-acrAB growth, higher = more signal, called active from +8 up or from −8 down
[9] = RPMI8226 myeloma cell viability, profiling panel, resazurin fluorescence, basal, 24 h, PK04 Diversity Set (AID 1180); conditions: higher = more signal;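 note: RPMI8826 multiple myeloma cell line at 5000 cells per well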
[10] = biological target: E3 ubiquitin-protein ligase XIAP (Homo sapiens) (UniProt P98170); test: XIAP binders, primary screen, biophysical, small-molecule microarray, fluorescence 635 nm (AID 1181); conditions: small-molecule microarray binding, higher = more signal;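 note: score merges 667 nm emission and signal to noise over triplicate slides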
[11] = test system: XIP peptide (Xip251-270) binding; test: small-molecule binders of XIP peptide, primary screen, biochemical, small-molecule microarray, fluorescence 635/667 nm, 0.1 µg/mL protein (AID 1182); conditions: fluorescent protein binding, 635 nm, higher = more signal, called active from +8 up or from −8 down
XIP peptide (Xip251-270) = test: small-molecule binders of XIP peptide, primary screen, biochemical, small-molecule microarray, fluorescence 635/667 nm, 0.5 µg/mL protein (AID 1183); conditions: small-molecule microarray binding, fluorescence 635 nm; higher = more signal
[12] = Plasmodium falciparum growth inhibition, primary screen, strain 3D7, DAPI fluorescence, 100 nL (AID 1184);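 note: parasites grown inside human red blood cells in medium with human serum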; conditions: P. falciparum 3D7 growth, 3 d, higher = more signal
[13] = biological target: Homeobox protein Hox-A13 (Mus musculus) (UniProt Q62424); test: inhibitors of HoxA13-DNA binding, primary screen, biochemical, fluorescence polarization, labeled oligonucleotide (AID 1185); conditions: 15 min, higher = more signal, called active from +8 up or from −8 down
Chain of Homeobox protein Hox-A13 (Mus musculus) (Q62424 whole entry, looked up): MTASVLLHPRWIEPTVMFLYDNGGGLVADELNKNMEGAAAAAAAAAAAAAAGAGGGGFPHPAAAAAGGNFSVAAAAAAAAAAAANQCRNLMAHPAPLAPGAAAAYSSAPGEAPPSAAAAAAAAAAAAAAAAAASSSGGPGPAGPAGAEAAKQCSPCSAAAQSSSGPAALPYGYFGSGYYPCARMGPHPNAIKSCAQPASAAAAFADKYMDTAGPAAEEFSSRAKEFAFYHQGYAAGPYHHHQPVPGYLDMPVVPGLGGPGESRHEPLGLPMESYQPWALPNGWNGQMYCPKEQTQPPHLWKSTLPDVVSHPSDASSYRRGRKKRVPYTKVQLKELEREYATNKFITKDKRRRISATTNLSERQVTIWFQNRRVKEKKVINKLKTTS

Chain of E3 ubiquitin-protein ligase XIAP (Homo sapiens) (P98170 whole entry, looked up): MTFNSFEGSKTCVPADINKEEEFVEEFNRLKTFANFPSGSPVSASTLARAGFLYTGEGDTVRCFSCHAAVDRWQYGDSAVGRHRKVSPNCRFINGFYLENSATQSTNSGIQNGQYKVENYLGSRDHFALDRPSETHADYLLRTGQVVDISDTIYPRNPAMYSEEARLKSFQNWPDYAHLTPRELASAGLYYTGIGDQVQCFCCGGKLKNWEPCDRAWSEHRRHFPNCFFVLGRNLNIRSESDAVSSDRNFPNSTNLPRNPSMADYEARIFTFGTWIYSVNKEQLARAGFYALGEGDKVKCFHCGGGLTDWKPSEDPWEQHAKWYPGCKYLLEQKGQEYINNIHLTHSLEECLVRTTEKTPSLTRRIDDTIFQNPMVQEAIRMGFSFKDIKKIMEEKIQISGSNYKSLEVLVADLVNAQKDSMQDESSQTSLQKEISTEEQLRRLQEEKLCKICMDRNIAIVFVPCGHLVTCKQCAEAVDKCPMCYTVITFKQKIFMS
Chain of Dihydroorotate dehydrogenase (quinone), mitochondrial (Plasmodium falciparum (isolate 3D7)) (Q08210 whole entry, looked up): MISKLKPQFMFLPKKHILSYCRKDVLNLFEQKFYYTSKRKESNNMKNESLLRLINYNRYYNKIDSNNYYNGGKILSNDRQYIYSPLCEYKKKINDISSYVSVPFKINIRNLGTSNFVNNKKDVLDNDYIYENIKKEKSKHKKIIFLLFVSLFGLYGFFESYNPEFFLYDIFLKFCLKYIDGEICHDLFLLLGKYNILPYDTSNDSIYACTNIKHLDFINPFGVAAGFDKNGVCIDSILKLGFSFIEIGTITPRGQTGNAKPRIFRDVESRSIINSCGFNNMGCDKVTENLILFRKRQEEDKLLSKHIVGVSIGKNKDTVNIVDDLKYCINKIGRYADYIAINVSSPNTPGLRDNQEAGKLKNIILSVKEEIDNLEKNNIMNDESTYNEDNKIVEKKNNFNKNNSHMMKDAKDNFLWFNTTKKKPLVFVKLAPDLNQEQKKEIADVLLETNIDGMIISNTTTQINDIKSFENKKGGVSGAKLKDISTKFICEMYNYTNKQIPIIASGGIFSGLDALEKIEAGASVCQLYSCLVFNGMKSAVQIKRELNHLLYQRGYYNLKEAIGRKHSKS

Compound | z-score [1] | z-score [2] | z-score [3] | composite z-score [4] | z-score [5] | z-score [6] | z-score [7] | z-score [8] | z-score [9] | composite z-score [10] | composite z-score [11] | composite z-score (XIP peptide (Xip251-270)) | z-score [12] | z-score [13]
COC(=O)[C@H](C)NC(=O)CCC1CC(OC(=O)NCCc2ccc(F)cc2)CC2(CCCC(COC(=O)NCCc3ccccc3OC)O2)O1 (some centres not stated) | 0.185 | 0.292 (inactive) | 0.173 (inactive) | 0.098 (inactive) | 0.119 (inactive) | 0.878 (inactive) | 0.636 (inactive) | -0.487 (inactive) | 0.833 | -0.0615 | 0.784 (inactive) | 0.341 | -1.26 | -6.13 (inactive)
CC(=O)OC[C@H]1O[C@H](CC=NOC[C@@H](O)[C@H]2O[C@@H]3OC(C)(C)O[C@@H]3[C@H]2O)C=C[C@@H]1OC(C)=O | 0.287 | 0.933 (inactive) | -1.15 (inactive) | 0.189 (inactive) | -0.124 (inactive) | 1.08 (inactive) | 0.644 (inactive) | -0.717 (inactive) | -0.754 | 0.013 | 0.232 (inactive) | 0.732 | 0.158 | -0.147 (inactive)
COC(=O)CC=C[C@@H](C)[C@@H](C=NOC[C@@H](O)COCc1ccco1)OC | -0.195 | -0.656 (inactive) | -0.45 (inactive) | -0.527 (inactive) | -1.23 (inactive) | 0.12 (inactive) | 0.539 (inactive) | 0.803 (inactive) | 0.11 | 0.0345 | 0.146 (inactive) | 0.338 | 0.715 | -0.341 (inactive)
O=C1C2=CC[C@H]3C(=O)N(C[C@@H]4CCCO4)C(=O)[C@H]3[C@H]2[C@H](O)[C@@H]2O[C@H]12 | -0.154 | -0.87 (inactive) | -4.71 (inactive) | -0.619 (inactive) | -0.343 (inactive) | -0.511 (inactive) | 0.0929 (inactive) | 0.424 (inactive) | -1.7 | 0.204 | -0.14 (inactive) | 0.39 | -0.434 | -3.47 (inactive)
CC(=O)OC[C@H]1O[C@H](CC=NOC[C@@H](O)COCc2ccco2)C=C[C@@H]1OC(C)=O | -0.13 | 0.0523 (inactive) | 0.166 (inactive) | -0.554 (inactive) | -1.26 (inactive) | 0.178 (inactive) | 0.574 (inactive) | 0.924 (inactive) | 0.396 | -0.306 | 0.084 (inactive) | 0.479 | 0.466 | -0.226 (inactive)
CC#CCOCCC=C1c2ccccc2[C@@H](OC)[C@@H]1C | 0.651 | -1.71 (inactive) | -0.725 (inactive) | -0.412 (inactive) | 0.204 (inactive) | -0.551 (inactive) | -0.158 (inactive) | 0.212 (inactive) | 0.258 | 2.61 | 0.772 (inactive) | 0.0938 | -1.02 | -3 (inactive)
CON=C(C)CCC(=O)OC[C@H]1O[C@H](C#Cc2ccccc2)C=C[C@@H]1Oc1ccc(C)cc1 | -0.118 | -0.944 (inactive) | -0.642 (inactive) | 0.444 (inactive) | 0.298 (inactive) | 0.888 (inactive) | 0.556 (inactive) | -1.88 (inactive) | -0.549 | 0.289 | 0.177 (inactive) | 0.627 | -0.306 | -4.45 (inactive)
C=CC[C@@H]1C=C[C@H](ON=C2C[C@@H](O)[C@@H](O)[C@@H]3[C@@H]4C(=O)N(CC)C(=O)[C@@H]4CC[C@@H]23)[C@@H](CO)O1 | -1.05 | -0.099 (inactive) | -0.415 (inactive) | -2.18 (inactive) | -0.0781 (inactive) | -0.466 (inactive) | -0.939 (inactive) | -1.5 (inactive) | -0.216 | -0.289 | -0.192 (inactive) | -1.06 | -0.689 | 0.0713 (inactive)
COC(=O)[C@H](C)NC(=O)CCC1CC(OC(=O)NCc2ccc3c(c2)OCO3)CC2(CCCC(COC(=O)NCc3ccccc3)O2)O1 (some centres not stated) | 1.24 | -0.67 (inactive) | -0.731 (inactive) | -0.504 (inactive) | 0.38 (inactive) | 0.479 (inactive) | 1.03 (inactive) | 0.32 (inactive) | 1.11 | -0.205 | 0.361 (inactive) | 0.554 | -1.75 | -2.47 (inactive)
CO[C@@H](C(C)C)[C@@H](C)C1OC(=O)CC1O (some centres not stated) | -0.544 | -0.139 (inactive) | -0.766 (inactive) | -0.531 (inactive) | -0.139 (inactive) | -0.622 (inactive) | 0.284 (inactive) | 0.468 (inactive) | -1.17 | -0.0391 | 0.51 (inactive) | 0.129 | -1.69 | 0.186 (inactive)
CC(CCC(=O)OC[C@H]1O[C@H](C#Cc2ccccc2)C=C[C@@H]1Oc1ccc(C)cc1)=NOC(C)CN1CCCCc2nc(C)c(C)cc21 (some centres not stated) | 0.172 | 0.546 (inactive) | -0.0229 (inactive) | -0.669 (inactive) | 0.311 (inactive) | 0.46 (inactive) | 0.125 (inactive) | -0.116 (inactive) | 0.304 | -0.102 | -0.185 (inactive) | 0.0787 | -2.06 | -2.02 (inactive)
CN1CCc2nc(-c3ccccc3)c(-c3ccccc3)cc2C1 | 0.713 | 0.0367 (inactive) | 0.476 (inactive) | -0.191 (inactive) | -0.364 (inactive) | 0.298 (inactive) | 0.38 (inactive) | 0.105 (inactive) | 0.639 | 0.0024 | -0.368 (inactive) | 0.0309 | 0.309 | -0.07 (inactive)
COC(=O)CC=C[C@@H](C)[C@@H](C=NOC[C@@H](O)[C@H]1O[C@@H]2OC(C)(C)O[C@@H]2[C@H]1O)OC | -0.904 | -0.385 (inactive) | -0.311 (inactive) | 0.757 (inactive) | -0.525 (inactive) | 0.442 (inactive) | 0.404 (inactive) | 0.493 (inactive) | -1.51 | -0.158 | -0.33 (inactive) | -0.0618 | 0.364 | 0.321 (inactive)
CON(C)C(=O)c1nnc2c(n1)[nH]c1ccccc12 | -0.244 | 0.304 (inactive) | 0.322 (inactive) | -0.306 (inactive) | 0.131 (inactive) | -0.915 (inactive) | 0.593 (inactive) | 0.572 (inactive) | 0.492 | 0.273 | -0.132 (inactive) | 0.755 | 0.763 | 0.447 (inactive)
CON=C(C)CCN1CCCc2nc(C)c(C)cc21 | -0.183 | -0.899 (inactive) | -0.136 (inactive) | -0.329 (inactive) | 0.0981 (inactive) | -0.1 (inactive) | 0.213 (inactive) | -1.7 (inactive) | -0.22 | 0.346 | -0.0879 (inactive) | 0.428 | -0.18 | -7.51 (inactive)
CON=C(C)CCN1CCc2nc(-c3ccccc3)c(-c3ccccc3)cc2C1 | 1.86 | -6.56 (inactive) | -0.217 (inactive) | -0.467 (inactive) | 0.958 (inactive) | 0.886 (inactive) | 0.83 (inactive) | -2.48 (inactive) | 1.14 | -0.0115 | 0.257 (inactive) | 0.41 | -1.38 | -2.53 (inactive)
CC(C)[C@@H](OCc1ccccc1)[C@H](C)C=NO[C@H](C)c1cn([C@@H]2COC[C@H]2O)nn1 | -0.507 | -1.28 (inactive) | -0.648 (inactive) | -0.498 (inactive) | -0.0296 (inactive) | -0.0941 (inactive) | 0.462 (inactive) | 0.178 (inactive) | -0.64 | -0.173 | -0.0971 (inactive) | 0.0742 | 1.61 | -0.967 (inactive)
CCN1C(=O)[C@H]2[C@H]3[C@H](O)[C@H](O)CC(=NOC[C@@H](O)COCc4ccco4)[C@H]3CC[C@H]2C1=O | -0.92 | -0.54 (inactive) | -0.809 (inactive) | -0.164 (inactive) | -0.425 (inactive) | -0.178 (inactive) | -0.0557 (inactive) | 0.322 (inactive) | -1.23 | -0.0948 | 0.386 (inactive) | 0.505 | -0.0786 | 0.366 (inactive)

Source: PubChem BioAssay
